Measurements reported in PubChem BioAssay (Tox21).
Records with an inconclusive call do not appear. Where a call stands in place of a potency, no number is given. Values without a mark were called inactive. Activity calls are given as the source filed them. Unless noted, the call rests on the fitted dose curve; in most records, active means well fitted curve in the direction sought with a large enough effect in the repeat runs; inconclusive means weak or mixed curves; inactive means no such curve, though single readings can be large; an effect the other way counts as inactive or inconclusive.

Legend:
[1] = target: Peroxisome proliferator-activated receptor delta (Homo sapiens) (UniProt Q03181); experiment: qHTS assay to identify small molecule agonists of the peroxisome proliferator-activated receptor delta (PPARd) signaling pathway (AID 743212; calls by dose curve;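 further: HEK293H cells with PPARd UAS beta-lactamase reporter GeneBLAzer system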); conditions: HEK293H PPARd-UAS-bla, beta-lactamase FRET ratio, 17 h; series mostly up to 62.6 µM
Outline: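 Steps: seed PPARd-bla HEK293H cells; incubate 5 h, 37 C, 5% CO2; add compounds in DMSO; incubate, 37 C; add LiveBLAzer B/G FRET substrate; hold 2 h at room temperature; measure fluorescence.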

[2] = qHTS assay to identify small molecule antagonists of the peroxisome proliferator-activated receptor delta (PPARd) signaling pathway - cell viability counter screen (AID 743213); conditions: PPARd-bla HEK293H viability, CellTiter-Glo luminescence, 17 h; series mostly up to 62 µM; further: nearly all actives have a fitted effect of over 50% in size
Outline: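 Same-well viability: cells pre-incubated 5 h, dosed with compound plus 300 nM L165041, kept 17 h at 37 C, FRET substrate 2 h RT, then CellTiter-Glo 30 min RT and luminescence.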

[3] = target: Peroxisome proliferator-activated receptor delta (Homo sapiens) (UniProt Q03181); experiment: qHTS assay to identify small molecule antagonists of the peroxisome proliferator-activated receptor delta (PPARd) signaling pathway (AID 743215; active means well fitted inhibition curve with a large enough effect in the signal ratio in the repeat runs, not every such curve was filed as active; the % refers to the signal ratio;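 further: cells stimulated with agonist L165041 at 300 nM final during compound exposure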); conditions: HEK293H PPARd-UAS-bla, beta-lactamase FRET ratio, antagonist, 17 h; series mostly up to 62 µM
Outline: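 Plated HEK293H PPARd-bla cells rested 5 h at 37 C and 5% CO2. Compound, then agonist L165041 at 300 nM final, was added; 17 h at 37 C followed. Substrate loading, 2 h room temperature, fluorescence measured.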

[4] = qHTS assay to identify small molecule agonists of the farnesoid-X-receptor (FXR) signaling pathway - cell viability counter screen (AID 743218); conditions: FXR-bla HEK293T viability, CellTiter-Glo luminescence, 16 h; series mostly up to 62.6 µM; further: nearly all actives have a fitted effect of over 45% in size
Outline: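 Viability of FXR-bla HEK 293T cells is measured by ATP-based CellTiter-Glo luminescence following 16 h compound treatment at 37 C and a prior 2 h room-temperature beta-lactamase substrate step.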

[5] = qHTS assay to identify small molecule antagonists of the farnesoid-X-receptor (FXR) signaling pathway - cell viability counter screen (AID 743221; active means well fitted cell-killing curve with a large enough effect in the repeat runs, not every such curve was filed as active; further: nearly all actives have a fitted effect of over 50% in size); conditions: FXR-bla HEK293T viability, CellTiter-Glo luminescence, 16 h; series mostly up to 62.6 µM
Outline: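 Luminescence from CellTiter-Glo measures cytotoxicity in GeneBLAzer FXR-UAS-bla HEK 293T cells. Cells were exposed to compounds with 50 uM chenodeoxycholic acid (final) for 16 h at 37 C, in wells also used for the reporter readout.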

[6] = target: Vitamin D3 receptor (Homo sapiens) (UniProt P11473); experiment: qHTS assay to identify small molecule agonists of the vitamin D receptor (VDR) signaling pathway (AID 743222; calls by dose curve); conditions: HEK293T VDR-UAS-bla, beta-lactamase FRET ratio, 16 h; series mostly up to 63.5 µM
Outline: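 Fluorescence from cleaved LiveBLAzer B/G FRET substrate served as readout. VDR-bla cells had been treated 16 h at 37C with test compounds in DMSO, following a 4 h settling period, and substrate was loaded for 2 h at RT.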

[7] = qHTS assay to identify small molecule agonists of the vitamin D receptor (VDR) signaling pathway - cell viability counter screen (AID 743224); conditions: VDR-bla HEK293T viability, CellTiter-Glo luminescence, 16 h; series mostly up to 62.6 µM; further: nearly all actives have a fitted effect of over 50% in size
Outline: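 Compounds were pin-transferred onto VDR-bla cells plated 4 h earlier; following 16 h incubation at 37C, cell viability was quantified by CellTiter-Glo luminescence after 30 min at room temperature.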

[8] = qHTS assay to identify small molecule antagonists of the vitamin D receptor (VDR) signaling pathway - cell viability counter screen (AID 743225); conditions: VDR-bla HEK293T viability, CellTiter-Glo luminescence, 16 h; series mostly up to 61 µM; further: nearly all actives have a fitted effect of over 50% in size
Outline: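 Read-out: CellTiter-Glo luminescence measured 30 min after reagent addition at room temperature. Cells were VDR-bla HEK 293T exposed 16 h at 37C, 5% CO2, to compound with 3 nM final calcitriol agonist.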

[9] = qHTS assay to identify small molecule agonists of the NFkB signaling pathway - cell viability counter screen (AID 1159515; calls by dose curve; further: nearly all actives have a fitted effect of over 55% in size); conditions: NFkB-bla ME-180 viability, CellTiter-Glo luminescence, 5 h; series mostly up to 61 µM
Outline: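 Parallel cytotoxicity counter screen in ME-180 cells carrying an NFkB-response-element beta-lactamase reporter, 2,000 cells/well. Compound exposure lasted 5 hr at 37 C, 5% CO2. Cell viability was quantified by CellTiter-Glo luminescence.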

[10] = qHTS assay to identify small molecule agonists of the endoplasmic reticulum stress response signaling pathway - cell viability counter screen (AID 1159517; calls by dose curve); conditions: ESRE-bla HeLa viability, CellTiter-Glo luminescence, 5 h; series mostly up to 61 µM
Outline: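 After overnight attachment, ESRE-bla HeLa cells were treated with Tox21 library compounds for 5 hr. CellTiter-Glo luminescence, read 30 min post-addition at room temperature, reported viability.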

[11] = target: Nuclear receptor ROR-gamma (Homo sapiens) (UniProt P51449); experiment: qHTS assay to identify small molecule antagonists of the retinoid-related orphan receptor gamma (ROR-gamma) signaling pathway (AID 1159521); conditions: Tet-on RORgamma CHO cells, RORE-luciferase, 16 h; series mostly up to 92.4 µM
Outline: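 CHO Tet-on RORγ, RORE-luc reporter. Cpd 2 h pre-incubation, then dox hyclate 1 uM final, 16 h, 37 C/5% CO2. ONE-Glo luminescence; decrease = antagonist.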

[12] = qHTS assay to identify small molecule agonists of the AP-1 signaling pathway - cell viability counter screen (AID 1159525; calls by dose curve; further: nearly all actives have a fitted effect of over 55% in size); conditions: ME-180 AP-1-bla cells viability, ATP luminescence, 5 h; series mostly up to 76.8 µM
Outline: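 Intracellular ATP by Cell Titer Glo luminescence (30 min, RT) in the same ME-180 AP-1-bla wells after the 5 h compound exposure at 37 °C. Normalised to tetra n-octyl ammonium bromide and DMSO controls.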

[13] = qHTS assay to identify small molecule agonists of the AP-1 signaling pathway (AID 1159526; calls by dose curve); conditions: ME-180 (cervical carcinoma) AP-1-bla reporter, beta-lactamase FRET ratio, 5 h; series mostly up to 76.8 µM
[14] = target: Retinoic acid receptor RXR-alpha (Homo sapiens) (UniProt P19793); experiment: qHTS assay to identify small molecule agonists of the RXR signaling pathway (AID 1159527; calls by dose curve; further: nearly all actives have a fitted effect of over 35% in size; further: potency means the concentration at half of the fitted maximal effect); conditions: HEK293T RXRa-UAS-bla, beta-lactamase ratio, 16 h; series mostly up to 76.8 µM
Outline: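 Read-out: beta-lactamase FRET ratio (405 nm excitation, 460 and 530 nm emission) after 2 hr substrate loading at room temperature. Cells were RXR-alpha-UAS-bla HEK 293T treated with compounds for 16 hr in 2% charcoal-stripped FBS medium.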

[15] = qHTS assay to identify small molecule agonists of the RXR signaling pathway - cell viability counter screen (AID 1159529); conditions: RXR-alpha-bla HEK293T viability, CellTiter-Glo, 16 h; series mostly up to 76.8 µM; further: nearly all actives have a fitted effect of over 50% in size
Outline: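 HEK 293T RXRa-bla cells, 2% CS-FBS; 5 h settle; cpd 16 h 37 C, 5% CO2; CellTiter-Glo 30 min RT, luminescence. Tetraoctyl ammonium bromide as positive control.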

[16] = target: Vitamin D3 receptor (Homo sapiens) (UniProt P11473); experiment: qHTS assay to identify small molecule antagonists of the vitamin D receptor (VDR) signaling pathway (AID 743223; active means well fitted inhibition curve with a large enough effect in the signal ratio in the repeat runs, not every such curve was filed as active; the % refers to the signal ratio); conditions: VDR-UAS-bla HEK293T, beta-lactamase FRET ratio, 16 h; series mostly up to 61 µM
Outline: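 Antagonist mode uses 1alpha,25-dihydroxyvitamin D3 at 3 nM final as stimulus. VDR-bla cells receive compounds in DMSO, incubate 16 h at 37C, then a beta-lactamase FRET substrate for 2 h at room temperature before fluorescence measurement.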

[17] = qHTS assay to identify small molecule antagonists of the retinoid-related orphan receptor gamma (ROR-gamma) signaling pathway - cell viability counter screen (AID 1159520); conditions: Tet-on RORgamma CHO cells viability, ATP luminescence, 16 h; series mostly up to 92.4 µM; further: nearly all actives have a fitted effect of over 50% in size
Outline: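 Cytotoxicity was read from cellular ATP (CellTiter-Glo luminescence) after 16 hr at 37 C with 1 uM doxycycline induction. The inducer was added 2 hr after compound transfer to Tet-on ROR gamma CHO cells.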

[18] = target: Bile acid receptor (Homo sapiens) (UniProt Q96RI1); experiment: qHTS assay to identify small molecule antagonists of the farnesoid-X-receptor (FXR) signaling pathway (AID 743217; active means well fitted inhibition curve with a large enough effect in the signal ratio in the repeat runs, not every such curve was filed as active; the % refers to the signal ratio); conditions: HEK293T FXR-UAS-bla, beta-lactamase ratio, CDCA-stimulated, 16 h; series mostly up to 62.6 µM
Outline: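 Screen of the Tox21 10K library in quantitative HTS format using FXR-UAS-bla HEK 293T reporter cells. Agonist chenodeoxycholic acid, 50 uM final, added with compounds; 16 h incubation at 37 °C; beta-lactamase FRET fluorescence measured.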

[19] = target: Bile acid receptor (Homo sapiens) (UniProt Q96RI1); experiment: qHTS assay to identify small molecule agonists of the farnesoid-X-receptor (FXR) signaling pathway (AID 743220; active means well fitted activation curve with a large enough effect in the signal ratio in the repeat runs, not every such curve was filed as active; the % refers to the signal ratio); conditions: HEK293T FXR-UAS-bla, beta-lactamase FRET ratio, 16 h; series mostly up to 62.6 µM
Outline: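 FXR-UAS-bla HEK 293T cells carrying a UAS-driven beta-lactamase reporter were plated for 5 h at 37C/5% CO2, then exposed to DMSO-dissolved Tox21 10K compounds for 16 h at 37C. A LiveBLAzer B/G FRET substrate was loaded for 2 h at room temperature before fluorescence reading.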

Bile acid receptor (Homo sapiens), sequence (Q96RI1 whole entry, looked up): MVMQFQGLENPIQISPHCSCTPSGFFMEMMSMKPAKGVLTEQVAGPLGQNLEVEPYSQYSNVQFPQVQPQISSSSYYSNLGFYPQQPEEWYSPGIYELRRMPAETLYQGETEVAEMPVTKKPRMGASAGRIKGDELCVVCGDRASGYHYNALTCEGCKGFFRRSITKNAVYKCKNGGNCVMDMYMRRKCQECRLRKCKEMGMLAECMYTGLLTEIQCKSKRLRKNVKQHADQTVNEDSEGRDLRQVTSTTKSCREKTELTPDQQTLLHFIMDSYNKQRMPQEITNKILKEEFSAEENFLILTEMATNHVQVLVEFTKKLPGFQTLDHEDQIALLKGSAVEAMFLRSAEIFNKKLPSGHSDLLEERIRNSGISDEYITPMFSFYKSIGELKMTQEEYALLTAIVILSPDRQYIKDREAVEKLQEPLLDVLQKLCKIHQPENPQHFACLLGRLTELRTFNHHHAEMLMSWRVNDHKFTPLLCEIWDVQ
Retinoic acid receptor RXR-alpha (Homo sapiens), sequence (P19793 whole entry, looked up): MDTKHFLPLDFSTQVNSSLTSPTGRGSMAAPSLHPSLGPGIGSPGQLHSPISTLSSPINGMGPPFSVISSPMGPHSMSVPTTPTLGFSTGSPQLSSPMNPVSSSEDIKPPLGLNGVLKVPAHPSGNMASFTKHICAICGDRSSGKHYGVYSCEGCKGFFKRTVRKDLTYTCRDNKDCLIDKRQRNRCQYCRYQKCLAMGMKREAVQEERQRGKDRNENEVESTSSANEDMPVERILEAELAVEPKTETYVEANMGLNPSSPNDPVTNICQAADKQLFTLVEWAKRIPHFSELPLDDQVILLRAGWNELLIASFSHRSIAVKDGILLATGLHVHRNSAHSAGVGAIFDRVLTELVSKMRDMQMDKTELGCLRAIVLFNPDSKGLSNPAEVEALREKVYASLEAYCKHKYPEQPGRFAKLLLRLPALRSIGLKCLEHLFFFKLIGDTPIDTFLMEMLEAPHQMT
Vitamin D3 receptor (Homo sapiens), sequence (P11473 whole entry, looked up): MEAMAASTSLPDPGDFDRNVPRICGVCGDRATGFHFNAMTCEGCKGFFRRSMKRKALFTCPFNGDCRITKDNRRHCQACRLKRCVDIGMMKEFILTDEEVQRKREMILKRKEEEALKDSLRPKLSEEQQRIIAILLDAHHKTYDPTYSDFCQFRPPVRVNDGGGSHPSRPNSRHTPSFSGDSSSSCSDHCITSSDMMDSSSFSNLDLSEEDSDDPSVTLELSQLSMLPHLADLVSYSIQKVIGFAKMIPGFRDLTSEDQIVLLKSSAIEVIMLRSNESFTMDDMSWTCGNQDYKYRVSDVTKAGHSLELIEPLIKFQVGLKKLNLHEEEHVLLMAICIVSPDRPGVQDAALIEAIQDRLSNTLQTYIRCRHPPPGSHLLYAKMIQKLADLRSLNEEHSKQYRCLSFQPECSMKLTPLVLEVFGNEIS
Peroxisome proliferator-activated receptor delta (Homo sapiens), sequence (Q03181 whole entry, looked up): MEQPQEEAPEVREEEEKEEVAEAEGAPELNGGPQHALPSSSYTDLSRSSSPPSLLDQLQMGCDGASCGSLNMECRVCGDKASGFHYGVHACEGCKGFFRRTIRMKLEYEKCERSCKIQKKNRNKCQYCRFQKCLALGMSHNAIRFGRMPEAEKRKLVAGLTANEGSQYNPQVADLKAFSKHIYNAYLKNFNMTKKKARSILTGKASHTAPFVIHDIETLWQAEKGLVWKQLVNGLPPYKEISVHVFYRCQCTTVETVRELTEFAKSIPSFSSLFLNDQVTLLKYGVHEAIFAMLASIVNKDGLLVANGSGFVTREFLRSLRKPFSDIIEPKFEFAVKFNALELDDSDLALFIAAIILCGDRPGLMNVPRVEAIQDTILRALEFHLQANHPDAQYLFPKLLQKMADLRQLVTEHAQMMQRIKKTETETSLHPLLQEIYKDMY

| SMILES | outcome [1] | outcome [2] | outcome [3] | outcome [4] | outcome [5] | outcome [6] | outcome [7] | outcome [8] | outcome [9] | outcome [10] | outcome [11] | outcome [12] | Potency [13] | Potency [14] | Potency [15] | outcome [16] | outcome [17] | outcome [18] | outcome [19] |
| --- | --- | --- | --- | --- | --- | --- | --- | --- | --- | --- | --- | --- | --- | --- | --- | --- | --- | --- | --- |
| CC(C)(C)NCC(O)COc1cccc2c1CCC(=O)N2 (centres undefined) | inactive | inactive | inactive | inactive | inactive | inactive | inactive | inactive | inactive | inactive | inactive | inactive | inactive | inactive | inactive |  |  |  |  |
| C[C@@H](CN1CC(=O)NC(=O)C1)N1CC(=O)NC(=O)C1 | inactive | inactive | inactive | inactive | inactive | inactive |  | inactive | inactive | inactive | inactive |  | inactive | inactive | inactive | inactive | inactive |  |  |
| CCC(C)(C)C |  | inactive |  | inactive | inactive | inactive | inactive | inactive | inactive | inactive | inactive | inactive | inactive | inactive | inactive | inactive | inactive | inactive | inactive |
| CC(C)(Sc1cc(C(C)(C)C)c(O)c(C(C)(C)C)c1)Sc1cc(C(C)(C)C)c(O)c(C(C)(C)C)c1 | inactive | inactive | inactive | inactive | inactive | inactive | inactive | inactive | inactive | inactive | inactive | inactive | inactive | inactive | inactive | inactive | inactive |  |  |
| COC(=O)c1ccc(C(=O)O)cc1 | inactive | inactive | inactive | inactive | inactive | inactive | inactive | inactive | inactive | inactive | inactive |  | inactive | inactive | inactive | inactive | inactive | inactive | inactive |
| CCNC(=O)C(C)OC(=O)Nc1ccccc1 (centres undefined) |  | inactive |  | inactive |  | inactive | inactive | inactive | inactive | inactive | inactive | inactive | inactive | inactive |  | inactive | inactive | inactive | inactive |
| CCCCCCCCS(=O)(=O)O |  | inactive |  | inactive | inactive |  | inactive |  | inactive | inactive | inactive | inactive | inactive | inactive | inactive | inactive | inactive | inactive | inactive |
| CC1=C(O)C(=O)CO1 | inactive | inactive | inactive | inactive | inactive |  |  | inactive | inactive | inactive | inactive |  | inactive | inactive | inactive | inactive | inactive |  |  |
| Cc1cc(O)c(Cl)cc1C | inactive | inactive | inactive | inactive |  | inactive | inactive | inactive | inactive |  | inactive | inactive | inactive | inactive |  | inactive | inactive | inactive | inactive |
| CC(C)c1cc(C(C)C)cc(C(C)C)c1 | inactive | inactive | inactive | inactive | inactive | inactive | inactive | inactive | inactive | inactive | inactive | inactive | inactive | 15.5 µM (active) | inactive | inactive | inactive |  |  |
